We go through ten compounds from ChEMBL document CHEMBL3988442, “University of Dundee, Small-Polar-MMV Screening Library” (2021).

SMILES strings stand for the structures. For some assays here: Measured potencies and affinities stand elsewhere.

Common to all, as to design: scale not given: direction of the effect not stated beside the values
Assay [1] has as its target Protein translocase subunit SecA (Escherichia coli (strain K12)) (UniProt P10408). Description: Assay to Identify E. coli SecA ATPase Inhibitors. The following applies: 30 µM. The assay is classed as functional.
Assay [2] has as its target T1, Ubiquitin-activating enzyme e1, putative (Leishmania donovani (strain BPK282A1)) (UniProt E9BSI1).
T1 sequence (whole entry): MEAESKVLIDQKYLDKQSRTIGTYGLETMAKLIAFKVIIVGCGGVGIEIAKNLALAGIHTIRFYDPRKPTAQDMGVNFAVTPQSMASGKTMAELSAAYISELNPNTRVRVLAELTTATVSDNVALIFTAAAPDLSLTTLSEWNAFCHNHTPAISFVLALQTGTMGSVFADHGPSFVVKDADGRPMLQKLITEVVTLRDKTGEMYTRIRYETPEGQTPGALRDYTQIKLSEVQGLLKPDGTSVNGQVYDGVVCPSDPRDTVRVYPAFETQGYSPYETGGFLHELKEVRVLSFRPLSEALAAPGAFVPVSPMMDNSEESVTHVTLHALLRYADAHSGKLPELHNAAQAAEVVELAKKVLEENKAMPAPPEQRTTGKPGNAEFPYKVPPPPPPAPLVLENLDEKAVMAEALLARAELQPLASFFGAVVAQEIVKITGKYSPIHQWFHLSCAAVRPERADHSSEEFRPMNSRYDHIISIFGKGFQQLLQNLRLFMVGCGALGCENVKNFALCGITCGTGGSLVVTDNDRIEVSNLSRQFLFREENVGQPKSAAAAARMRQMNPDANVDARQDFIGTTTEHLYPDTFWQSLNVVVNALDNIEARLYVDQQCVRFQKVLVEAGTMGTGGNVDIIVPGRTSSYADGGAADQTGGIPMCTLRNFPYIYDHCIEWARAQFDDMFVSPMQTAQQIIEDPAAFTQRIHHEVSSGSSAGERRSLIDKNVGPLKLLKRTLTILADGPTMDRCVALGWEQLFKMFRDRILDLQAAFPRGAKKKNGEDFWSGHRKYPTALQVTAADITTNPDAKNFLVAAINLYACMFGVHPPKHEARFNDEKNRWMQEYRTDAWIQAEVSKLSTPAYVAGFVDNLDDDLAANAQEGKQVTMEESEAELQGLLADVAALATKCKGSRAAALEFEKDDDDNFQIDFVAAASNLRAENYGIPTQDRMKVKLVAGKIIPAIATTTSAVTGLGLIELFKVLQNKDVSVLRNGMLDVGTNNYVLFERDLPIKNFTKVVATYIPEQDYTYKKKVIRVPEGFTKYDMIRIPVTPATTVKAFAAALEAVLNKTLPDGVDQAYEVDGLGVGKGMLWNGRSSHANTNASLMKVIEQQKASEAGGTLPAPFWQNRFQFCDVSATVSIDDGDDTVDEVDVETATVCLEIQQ
Description: Leishmania donovani Ubiquitin Activating Enzyme (LdE1). The format is functional. The conditions noted are these: 30 µM.

Assay [3] has as its target AMP-activated protein kinase, AMPK (Homo sapiens) (UniProt P54646+O43741+P54619+Q9UGJ0+Q9Y478+Q13131+Q9UGI9). Description: AMP-dependent Kinase enzyme assay. An in vitro enzyme assay that detects ADP turnover that is directly proportional to AMPK activity. This uses naive AMPK that is activated during the assay with MK-8722. The format is functional. The following applies: 30 µM.

For assay [4], the target named is Sialic acid-binding Ig-like lectin 9 (Homo sapiens) (UniProt Q9Y336). The assay can be described thus: Hs-Siglec9 ALPHAscreen SOP 20170721. The following applies: 10 µM.
A further assay deals with Trypanosoma cruzi. Description: Trypanosoma cruzi phosphomannomutase and mannose-1-phosphate guanylyltransferase assay. The assay is classed as functional. The following applies: 10 µM.
The target of assay [5] is T2, Arginase-2, mitochondrial (Homo sapiens) (UniProt P78540).
T2 sequence (whole entry): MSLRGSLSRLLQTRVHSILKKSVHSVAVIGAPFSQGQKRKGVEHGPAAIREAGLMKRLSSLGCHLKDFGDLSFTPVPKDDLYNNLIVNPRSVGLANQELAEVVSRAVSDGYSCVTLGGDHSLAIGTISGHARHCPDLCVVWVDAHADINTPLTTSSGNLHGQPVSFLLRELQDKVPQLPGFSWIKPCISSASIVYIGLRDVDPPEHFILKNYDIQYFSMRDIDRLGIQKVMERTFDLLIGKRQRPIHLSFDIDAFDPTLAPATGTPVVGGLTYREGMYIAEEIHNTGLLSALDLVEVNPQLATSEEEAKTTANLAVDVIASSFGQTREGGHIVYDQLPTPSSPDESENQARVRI
Description: in vitro enzyme assay to detect the production of urea directly proportional to the activity of Arginase II. Further: in the data most compounds retested in dose-response had high values. The assay is classed as functional. The following applies: 33.3 µM.

The target of assay [6] is T3, Proteasome subunit beta (Trypanosoma cruzi) (UniProt O96673).
T3 sequence (whole entry): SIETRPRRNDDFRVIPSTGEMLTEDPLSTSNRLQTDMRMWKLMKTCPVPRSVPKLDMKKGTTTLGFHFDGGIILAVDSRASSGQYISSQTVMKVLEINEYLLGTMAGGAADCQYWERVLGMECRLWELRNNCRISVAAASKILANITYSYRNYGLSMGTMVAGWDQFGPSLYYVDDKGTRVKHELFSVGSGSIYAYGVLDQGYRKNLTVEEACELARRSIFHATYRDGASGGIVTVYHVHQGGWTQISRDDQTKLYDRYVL
The assay can be described thus: Trypanosoma cruzi proteasome chymotrypsin-like activity (TcProtChymo) assay. Further: in the data most compounds retested in dose-response had high values. The format is functional. The conditions noted are these: 9.37 µM.

The species named for another assay is Homo sapiens. The assay can be described thus: To identify inhibition of the IFN signalling (Jak-Stat) pathway via expression of an eGFP reporter gene under the control of an IFN-stimulated response element (ISRE) containing MxA promoter. The assay is classed as functional. The following applies: 30 µM.
Assay [7] has as its target T4, Tyrosyl-tRNA synthetase, putative (Trypanosoma cruzi (strain CL Brener)) (UniProt Q4DSP6).
T4 sequence (whole entry): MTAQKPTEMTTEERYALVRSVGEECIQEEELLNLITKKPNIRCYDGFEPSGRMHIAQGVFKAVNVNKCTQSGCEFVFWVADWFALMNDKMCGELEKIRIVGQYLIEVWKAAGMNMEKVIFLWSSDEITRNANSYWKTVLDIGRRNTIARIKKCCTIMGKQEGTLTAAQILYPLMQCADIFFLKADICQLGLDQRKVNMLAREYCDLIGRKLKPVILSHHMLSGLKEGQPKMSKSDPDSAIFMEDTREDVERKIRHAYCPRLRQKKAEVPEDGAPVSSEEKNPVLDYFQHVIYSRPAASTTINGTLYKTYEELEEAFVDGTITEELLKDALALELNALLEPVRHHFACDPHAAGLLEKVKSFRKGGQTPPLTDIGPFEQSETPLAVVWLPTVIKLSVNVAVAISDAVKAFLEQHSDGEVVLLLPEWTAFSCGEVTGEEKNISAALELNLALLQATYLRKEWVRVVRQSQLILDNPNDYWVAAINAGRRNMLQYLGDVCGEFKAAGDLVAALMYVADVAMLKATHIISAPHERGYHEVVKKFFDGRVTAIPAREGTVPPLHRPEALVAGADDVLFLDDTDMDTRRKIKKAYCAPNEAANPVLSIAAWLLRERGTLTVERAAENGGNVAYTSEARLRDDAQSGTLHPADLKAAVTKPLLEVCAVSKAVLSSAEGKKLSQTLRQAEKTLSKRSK
The assay can be described thus: Trypanosoma cruzi tyrosyl tRNA synthetase (TcYRS) _High Tyrosine SOP. Further: in the data most compounds retested in dose-response had high values. The format is functional. The following applies: 30 µM.

Assay [8] concerns the target T4, Tyrosyl-tRNA synthetase, putative (Trypanosoma cruzi (strain CL Brener)). Description: Trypanosoma cruzi tyrosyl tRNA synthetase (TcYRS) SOP. The assay is classed as functional. The conditions noted are these: 30 µM.
Assay [9] addresses Chromo domain-containing protein 1 (Saccharomyces cerevisiae (strain ATCC 204508 / S288c) (Baker's yeast)) (UniProt P32657). Description: ScCHD-1 Enzyme Inhibition Assay. Further: in the data most compounds retested in dose-response had high values. The following applies: 30 µM. The format is functional.

Sequence of Protein translocase subunit SecA (Escherichia coli (strain K12)) (P10408 whole entry): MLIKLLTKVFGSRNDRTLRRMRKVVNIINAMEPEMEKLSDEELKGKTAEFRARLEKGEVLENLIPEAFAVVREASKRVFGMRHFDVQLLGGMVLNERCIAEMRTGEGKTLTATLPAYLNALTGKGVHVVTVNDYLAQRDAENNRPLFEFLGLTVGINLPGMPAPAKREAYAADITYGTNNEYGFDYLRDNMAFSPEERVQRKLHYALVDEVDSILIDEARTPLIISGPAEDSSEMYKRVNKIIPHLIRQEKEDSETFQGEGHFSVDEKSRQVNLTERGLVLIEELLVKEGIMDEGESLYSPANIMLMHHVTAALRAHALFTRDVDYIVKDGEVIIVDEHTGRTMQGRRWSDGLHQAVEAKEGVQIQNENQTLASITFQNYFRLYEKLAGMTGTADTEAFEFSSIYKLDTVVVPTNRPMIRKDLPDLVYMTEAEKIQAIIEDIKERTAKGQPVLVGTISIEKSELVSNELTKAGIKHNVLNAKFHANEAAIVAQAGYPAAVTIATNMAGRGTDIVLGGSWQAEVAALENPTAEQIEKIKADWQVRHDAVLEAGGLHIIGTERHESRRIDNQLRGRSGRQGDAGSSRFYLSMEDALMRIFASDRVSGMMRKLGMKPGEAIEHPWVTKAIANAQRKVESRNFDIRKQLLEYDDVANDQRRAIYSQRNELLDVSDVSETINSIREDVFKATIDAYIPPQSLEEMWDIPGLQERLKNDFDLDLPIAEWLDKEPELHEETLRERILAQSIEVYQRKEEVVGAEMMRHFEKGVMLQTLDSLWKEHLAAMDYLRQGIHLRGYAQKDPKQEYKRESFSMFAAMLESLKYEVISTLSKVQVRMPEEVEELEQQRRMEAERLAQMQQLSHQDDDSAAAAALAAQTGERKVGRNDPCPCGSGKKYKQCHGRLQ
Sequence of Chromo domain-containing protein 1 (Saccharomyces cerevisiae (strain ATCC 204508 / S288c) (Baker's yeast)) (P32657 whole entry, the tested form may be a part): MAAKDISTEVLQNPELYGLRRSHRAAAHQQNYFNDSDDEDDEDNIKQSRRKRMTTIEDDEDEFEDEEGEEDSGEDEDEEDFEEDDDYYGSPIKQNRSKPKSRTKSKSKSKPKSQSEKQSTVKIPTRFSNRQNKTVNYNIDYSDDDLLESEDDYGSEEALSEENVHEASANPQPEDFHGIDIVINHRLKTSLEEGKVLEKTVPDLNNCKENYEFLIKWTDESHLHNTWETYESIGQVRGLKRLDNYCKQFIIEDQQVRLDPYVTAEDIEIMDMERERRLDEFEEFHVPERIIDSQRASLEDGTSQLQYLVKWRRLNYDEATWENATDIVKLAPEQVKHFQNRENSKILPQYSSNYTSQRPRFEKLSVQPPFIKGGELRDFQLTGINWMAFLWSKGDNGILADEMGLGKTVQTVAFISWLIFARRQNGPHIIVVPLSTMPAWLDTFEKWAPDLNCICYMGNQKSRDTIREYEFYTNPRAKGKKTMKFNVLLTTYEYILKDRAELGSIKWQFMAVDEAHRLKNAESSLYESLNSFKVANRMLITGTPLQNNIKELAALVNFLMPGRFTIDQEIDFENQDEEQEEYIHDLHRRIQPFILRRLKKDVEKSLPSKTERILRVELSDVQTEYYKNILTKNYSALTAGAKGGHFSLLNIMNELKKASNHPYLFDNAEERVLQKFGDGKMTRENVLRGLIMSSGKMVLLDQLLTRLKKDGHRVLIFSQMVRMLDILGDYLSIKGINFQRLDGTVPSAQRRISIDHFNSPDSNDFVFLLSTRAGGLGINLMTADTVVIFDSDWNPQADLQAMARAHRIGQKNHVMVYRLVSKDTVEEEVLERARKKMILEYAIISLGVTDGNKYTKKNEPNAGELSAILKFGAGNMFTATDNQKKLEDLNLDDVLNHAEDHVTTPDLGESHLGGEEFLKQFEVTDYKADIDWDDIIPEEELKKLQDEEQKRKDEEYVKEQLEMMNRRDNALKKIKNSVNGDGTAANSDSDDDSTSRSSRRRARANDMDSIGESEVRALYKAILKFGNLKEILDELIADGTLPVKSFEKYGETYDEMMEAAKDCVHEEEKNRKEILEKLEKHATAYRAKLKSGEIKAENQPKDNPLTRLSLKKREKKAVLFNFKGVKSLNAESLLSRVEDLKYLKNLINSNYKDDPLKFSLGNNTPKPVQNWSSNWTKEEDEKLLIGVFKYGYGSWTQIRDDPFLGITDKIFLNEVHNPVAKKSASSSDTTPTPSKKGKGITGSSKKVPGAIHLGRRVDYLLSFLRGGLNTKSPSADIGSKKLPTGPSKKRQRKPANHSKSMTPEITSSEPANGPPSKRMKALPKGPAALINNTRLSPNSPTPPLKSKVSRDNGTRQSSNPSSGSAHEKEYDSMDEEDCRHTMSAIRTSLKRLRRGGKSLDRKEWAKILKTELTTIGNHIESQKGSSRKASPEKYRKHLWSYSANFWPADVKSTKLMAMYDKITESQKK
Sequence of Sialic acid-binding Ig-like lectin 9 (Homo sapiens) (Q9Y336 whole entry): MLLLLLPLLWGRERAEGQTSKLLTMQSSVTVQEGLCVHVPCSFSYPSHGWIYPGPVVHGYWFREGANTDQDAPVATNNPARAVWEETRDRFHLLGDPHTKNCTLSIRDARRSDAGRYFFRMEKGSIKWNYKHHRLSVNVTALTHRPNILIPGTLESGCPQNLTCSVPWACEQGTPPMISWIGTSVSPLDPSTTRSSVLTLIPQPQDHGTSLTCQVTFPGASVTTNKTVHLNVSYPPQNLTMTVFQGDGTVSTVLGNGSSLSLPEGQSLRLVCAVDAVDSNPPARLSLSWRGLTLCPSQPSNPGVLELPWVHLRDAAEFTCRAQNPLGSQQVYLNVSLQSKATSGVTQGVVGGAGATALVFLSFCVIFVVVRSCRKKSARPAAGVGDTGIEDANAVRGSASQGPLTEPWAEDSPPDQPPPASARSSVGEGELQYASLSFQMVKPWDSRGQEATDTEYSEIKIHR

In the case of `Cc1ccc(CN2CCCC3(CCN(S(=O)(=O)N(C)C)C3)C2)o1` (stereo not given), the Percent Effect was -4.24% in assay [1]; 10.7% in [2]; 11.3% in [3]; 7.3% in assay [4]; -2.17% with Trypanosoma cruzi; 3.03% in [5]. The Percent Effect in assay [6] is 13.7%; in the assay filed under Homo sapiens, 9.85%; in [7] it was 7.45%; in assay [8], 19.2%; in assay [9], -3.25%.
As for `CCOc1cccc2c1OCC(C(=O)NS(=O)(=O)Cc1ccccc1)=C2`, the Percent Effect in [1] was -2.71%; in assay [2], 0%; in [3], 1.17%; in assay [4], -4.5%; in the assay with Trypanosoma cruzi, -8.59%; in assay [5] it was 24.9%. Further, the Percent Effect in assay [6] is 2.52%; in the assay filed under Homo sapiens, 24.4%; in [7] it was -10.3%; in assay [8], -6.17%; in assay [9] it was -6.55%.
With `c1cncc(CN2CCc3ncnc(C4CCOC4)c3CC2)c1` (stereo not given), the Percent Effect in assay [1] was 1.94%; in assay [2], 21.3%; in [3], 13.3%; in assay [4] it was -7%; in the assay on Trypanosoma cruzi, -4.92%; in assay [5], 2.1%. Besides, the Percent Effect is 7.14% in [6]; 15.9% in the assay filed under Homo sapiens; 5.32% in assay [7]; 6.41% in assay [8]; -0.839% in [9].
Consider `Cc1oc(-c2ccco2)nc1CC(=O)N1CCC(C(O)C(F)(F)F)CC1` (stereo not given), for which the Percent Effect in assay [1] was -2.39%; in assay [2] it was 0%; in [3], -2.68%; in [4], 2.74%; with Trypanosoma cruzi, 6.76%; in assay [5] it was -4.42%. Besides, the Percent Effect in assay [6] is -5.58%; in the assay listed under Homo sapiens it was -30%; in [7], -0.952%; in assay [8] it was 9.41%; in assay [9] it was -13.1%.
Turning to `N#Cc1cccc(CS(=O)(=O)NCC(O)Cc2ccccc2)c1` (stereo not given), the Percent Effect is -4.15% in assay [1]; -2.67% in assay [2]; 0.717% in assay [3]; 0.263% in assay [4]; 0.682% with Trypanosoma cruzi; -3.12% in assay [5]. Further, the Percent Effect in assay [6] worked out at 1.4%; in the assay listed under Homo sapiens it was 6.52%; in assay [7], 0.546%; in assay [8], 3.7%; in assay [9], 1.24%.
For `Cc1cc(C(=O)N2CCc3ncc(CN4CCOCC4)n3CC2)no1`, the Percent Effect is -4.01% in assay [1]; 0% in assay [2]; 1.62% in [3]; 0.585% in [4]; 0.0978% in the assay with Trypanosoma cruzi; -15.6% in assay [5]. In addition, the Percent Effect is -3.51% in assay [6]; -3.46% in the assay filed under Homo sapiens; -3.24% in [7]; -5.13% in [8]; 8.28% in assay [9].
With `CC(C)c1cc(NC(=O)CN2CCc3cncnc3C2)on1`, the Percent Effect in assay [1] was -5.41%; in assay [2] it was 10.4%; in assay [3], -22.4%; in [4], 3.99%; in the assay with Trypanosoma cruzi, 1.31%; in assay [5] it was -5.34%. For the same compound, the Percent Effect is 4.39% in assay [6]; -5.17% in the assay filed under Homo sapiens; 16.5% in [7]; 21.9% in assay [8]; -6.84% in assay [9].
In the case of `CCN1CC2(CC1=O)CN(Cc1cnn(C)c1)CCN(C(=O)C(C)C)C2` (stereo not given), the Percent Effect in assay [1] was -6.68%; in [2], 5.41%; in [3], 0.933%; in assay [4] it was -1.78%; in the assay on Trypanosoma cruzi, -1.17%; in [5] it was -1.67%. In addition, the Percent Effect in assay [6] worked out at 7.52%; in the assay listed under Homo sapiens it was 8.39%; in assay [7], 7.92%; in assay [8], 6.1%; in assay [9], 2.63%.
Regarding `COCc1ccc(CN2CCC(O)(Cn3ccc4ncccc43)CC2)o1`, the Percent Effect in [1] is -1.21%; in assay [2] it was 2.67%; in [3], -2.95%; in assay [4], 1.83%; in the assay with Trypanosoma cruzi, 5.51%; in assay [5], 0.233%. In addition, the Percent Effect was 9.07% in assay [6]; 7.16% in the assay filed under Homo sapiens; 2.13% in assay [7]; 3.85% in assay [8]; -6.45% in assay [9].
As to `c1ccc2oc(N3CCCCC3Cn3cncn3)nc2c1` (stereo not given), the Percent Effect in [1] is -9.23%; in assay [2], 18.9%; in assay [3] it was -13.5%; in assay [4] it was 28.6%; in the assay with Trypanosoma cruzi, 11.4%; in [5] it was -2.4%. The Percent Effect in assay [6] was 2.69%; in the assay filed under Homo sapiens, 1.84%; in assay [7], 7.92%; in assay [8] it was 25.6%; in assay [9] it was -5.86%.
